Results on one molecule are retold here after the supplement of paper PMC8728848.

About 410 targets per protein were measured; listed, in parts, are those with the strongest signals and a random draw of the rest.

What all share (test): glycan array binding signal (z-score within array); higher = stronger binding
Holding throughout (conditions): glycan notation: IUPAC condensed, linker removed

Assay [1] addresses Fuc(a1-2)Gal(b1-3)GlcNAc(b1-2)Man(a1-3)[Fuc(a1-2)Gal(b1-3)GlcNAc(b1-2)Man(a1-6)]Man(b1-4)GlcNAc(b1-4)GlcNAc. The method in brief:
(§1)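 Glycan array data came from 3228 arrays in the Consortium for Functional Glycomics database, and only arrays with an available protein sequence were kept. Glycan names were put into IUPAC-condensed notation, and columns mapping to the same glycan were averaged. The binding signal is a within-array Z-score, averaged across arrays of one protein sequence run at different concentrations or buffers and across linkers. A negative Z-score can be read as non-binding.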

For assay [2], the target named is Fuc(a1-2)Gal(b1-4)Fuc(a1-3)]GlcNAc(b1-2)Man(a1-3)[Fuc(a1-2)Gal(b1-4)[Fuc(a1-3)]GlcNAc(b1-2)Man(a1-6)]Man(b1-4)GlcNAc(b1-4)GlcNAc. The method in brief:
as §1

The target in a further assay is Fuc(a1-2)Gal(b1-4)GlcNAc. A digest of the protocol:
as §1

In assay [3] the target is Fuc(a1-2)Gal(b1-4)GlcNAc(b1-2)Man(a1-3)[Fuc(a1-2)Gal(b1-4)GlcNAc(b1-2)Man(a1-6)]Man(b1-4)GlcNAc(b1-4)[Fuc(a1-6)]GlcNAc. A digest of the protocol: as §1
Assay [4] addresses Fuc(a1-2)Gal(b1-4)GlcNAc(b1-3)Gal(b1-4)GlcNAc(b1-2)Man(a1-3)[Fuc(a1-2)Gal(b1-4)GlcNAc(b1-3)Gal(b1-4)GlcNAc(b1-2)Man(a1-6)]Man(b1-4)GlcNAc(b1-4)GlcNAc. A digest of the protocol:
as §1

In assay [5] the target is Fuc(a1-2)[Gal(a1-3)]Gal(b1-3)GlcNAc(b1-2)Man(a1-3)[Fuc(a1-2)[Gal(a1-3)]Gal(b1-3)GlcNAc(b1-2)Man(a1-6)]Man(b1-4)GlcNAc(b1-4)GlcNAc. The method in brief: as §1
Assay [6] has as its target Fuc(a1-2)[Gal(a1-3)]Gal(b1-3)GlcNAc(b1-6)GalNAc. A digest of the protocol:
as §1

The target in assay [7] is Fuc(a1-2)[Gal(a1-3)]Gal(b1-4)Glc. The method in brief: as §1
The target of assay [8] is Fuc(a1-2)[GalNAc(a1-3)]Gal(b1-4)GlcNAc(b1-2)Man(a1-3)[Fuc(a1-2)[GalNAc(a1-3)]Gal(b1-4)GlcNAc(b1-2)Man(a1-6)]Man(b1-4)GlcNAc(b1-4)[Fuc(a1-6)]GlcNAc. A digest of the protocol: as §1
The target in assay [9] is Fuc(a1-2)[GalNAc(a1-3)]Gal(b1-4)GlcNAc(b1-3)GalNAc. A digest of the protocol: as §1
For assay [10], the target named is Fuc(a1-2)[GalNAc(b1-3)]Gal. A digest of the protocol: as §1
In assay [11] the target is Fuc(a1-3)[Gal(b1-4)]GlcNAc(b1-2)Man(a1-3)[Fuc(a1-3)[Gal(b1-4)]GlcNAc(b1-2)Man(a1-6)]Man(b1-4)GlcNAc(b1-4)[Fuc(a1-6)]GlcNAc. The method in brief: as §1
For assay [12], the target named is Fuc(a1-3)[Gal3S(b1-4)]Glc. A digest of the protocol:
as §1

Assay [13] concerns the target Gal(a1-3)Gal(b1-3)GlcNAc(b1-2)Man(a1-3)[Gal(a1-3)Gal(b1-3)GlcNAc(b1-2)Man(a1-6)]Man(b1-4)GlcNAc(b1-4)GlcNAc. A digest of the protocol: as §1
For assay [14], the target named is Gal(a1-4)Gal(b1-3)GlcNAc(b1-2)Man(a1-3)[Gal(a1-4)Gal(b1-3)GlcNAc(b1-2)Man(a1-6)]Man(b1-4)GlcNAc(b1-4)GlcNAc. The method in brief: as §1
Assay [15] concerns the target Gal(b1-3)GalNAc(a1-3)[Fuc(a1-2)]Gal(b1-4)GlcNAc. The method in brief:
as §1

For assay [16], the target named is Gal(b1-3)GlcNAc(b1-3)Gal(b1-4)GlcNAc(b1-2)Man(a1-3)[Gal(b1-3)GlcNAc(b1-3)Gal(b1-4)GlcNAc(b1-2)Man(a1-6)]Man(b1-4)GlcNAc(b1-4)GlcNAc. A digest of the protocol:
as §1

The target of assay [17] is Gal(b1-3)GlcNAc(b1-3)Gal(b1-4)GlcNAc(b1-6)[Gal(b1-3)GlcNAc(b1-3)]Gal(b1-4)Glc. The method in brief: as §1
The target in assay [18] is Gal(b1-3)GlcNAc(b1-6)GalNAc. The method in brief: as §1
Assay [19] concerns the target Gal(b1-3)[Fuc(a1-4)]GlcNAc. A digest of the protocol:
as §1

A further assay has as its target Gal(b1-4)Glc6S. A digest of the protocol: as §1
Assay [20] deals with Gal(b1-4)GlcNAc(b1-2)Man(a1-3)Man(b1-4)GlcNAc(b1-4)GlcNAc. A digest of the protocol:
as §1

B1: InvD YPIII (Yersinia pseudotuberculosis), B1JSC0 (protein)
chain: MIKYFSFFKKPEPIVGILPNRQSHHILPTHIRRVAWGTLLLQLFIPLSVSFSPAIAAMKASKADTMVSYSSTEPYVLGSGETVAMVAKKYGITVDELKKINIYRTFSRPFTALTTGDEIDIPRKASPFSVDNNKDNRLSVENTLAGHAVAGATALSNGDVAKSGERMVRSAASNEFNNSAQQWLSQFGTARVQLNINDDFHLDGSAADVLIPLYDNEKSILFTQLGARNKDSRNTVNMGAGVRTFQGNWMYGANTFFDNDLTGKNRRIGVGAEAWTDYLKLSANNYFGITDWHQSRDFIDYNERPANGYDLRAEAYLPSYPQLGGKAMYEKYRGDDVALFGKDNRQKNPHAITAGVNYTPIPLVTIGAEHRAGKGGQNDSNINFQLNYRLGETWQSHIDPSAVAASRTLAGSRYDLVERNNHIVLDYQKQNLVRLSLPDSLAGDPFSQLSVTAQVTATHGLERIDWQSAELMAAGGVLKQTSKNGLEITLPEYQMNRTGGNSYILNAIAYDTQGNASSQASMLITVNAQKINIANSTLVAVPINIEANNSDTSVVTLTLKDDNNIPVTGQDVTFLSPLGTLSAMTDSGNGVYTATLTAGTVSGTTAVSSNINGSALDMTPATVTLNGNSGELSITHSMLVAAPVNIEANGSDTSVVTLTLRDSNNNPVTGQTVTFAGTLGTLGAVTEGSSGVYTATLTAGIMVGTSSITASVNSTALGVTPATVTLNGDSGNLSTTNSTLVAAPVNIEANSSDTSVVTLTLRDNNNNPVTGQTVVFTSTLGTLGNVTEQASGVYTATLTAGTVSGVASLSVSVGGNALGVTPATVTLNGDSGNLSTTNSTLVAAPVNIEANSSDTSVVTLTLRDNNNNPVTGQTVNFAGTLGTLGTVSEGSSGVYTTTLTAGTVAGVASLSVNVGGNALGVTPATVTLNGNSGNLSATNSTLVAAPVNIEANSSDTSVVTLTLRDNNNNPVTGQTVAFTSTLGTLGNVTEQASGVYTATLTAGTVSGVASLSVSVNSNALGVTPATVTLNGDSGNLSTTNSTLVAAPVNIEANSSDTSVVTLTLRDNNNNPVTGQTVAFTSTLGTLGNVTEQASGLYTATLTAGTVSGVASLSVNVGGNALGVTPATVTLNGDSGNLSATNSTLVAAPVNIEANSSDTSVVTLTLRDNNNNPVTGQTVAFTSTLGTLGNVTEQASGLYTATLTAGTVSGVASLSVNVGGTALGVTPATVTLNGDSGNLSTTNSTLVAAPVNIEANSSDTSVVTLTLRDNNNNPVTGQTVAFTSTLGTLGNVTEQASGLYTATLTAGTVSGVASLSVSVNSTALGVTPATVTLNGDSGNLSTTNSTLVAAPVNIEANSSDTSVVTLTLRDNNNNPVTGQTVAFTSTLGTLGNVTEQASGVYTATLTAGTVAGVASLSVNVGGNALGVTPATVTLNGDSGNLSTTNSTLVAAPVNIEANSSDTSVVTLTLRDNNNNPVTGQTVAFTSTLGTLGNVTEQASGVYTATLTAGTVSGVASLSVSVGSSALGVTPATVTLNGDSGNLSTTNSTLVAAPVNIEANNSDTSVVTLTLRDNNNNPVTGQTVAFTSTLGTLGNVTEQASGVYTATLTAGTVSGVASLSVSVNSNALGVTPATVTLNGDSGNLSTTNSTLVAAPVNIEANSSDTSVVTLTLRDNNNNPVTGQTVVFTSTLGTLGNVTEQASGLYTATLTAGTVSGVASLSVSVGGNALGVTGNITLAPGALDAARSILAVNKPSINADDRIGSTITFTAQDAQGNAITGLDIAFMTDLENSQIMTLVDHNDGTYTANINGTQTGIANIAVQSSGATIAGLAATMVTITPGAWNTTQATPVMTVALPITTCQSSSGVYKRYYIGIVTHELYDNYGNEISGILTYNLGAGRYTTVTSQNSSVSGSNGLTRRSNSPVSHFILTSDAYTSQAACYAERIANVNVTITVTAITDDFKTSAVNKVFILGTGSN
As to B1, the “glycan array binding signal (z-score)” value was 0.001 in assay [1]; 1.36 in assay [2]; -0.154 in the assay with Fuc(a1-2)Gal(b1-4)GlcNAc; 0.037 in assay [3]; -0.232 in [4]; -0.164 in [5]. The “glycan array binding signal (z-score)” value is 0.218 in assay [6]; -0.359 in assay [7]; 0.113 in [8]; -0.306 in assay [9]; 0.063 in assay [10]; -0.147 in assay [11]. For the same molecule, the “glycan array binding signal (z-score)” value in [12] was -0.259; in assay [13], 0.213; in [14] it was 0.015; in [15], -0.102; in [16], -0.358; in [17] it was -0.192. Also, the “glycan array binding signal (z-score)” value in [18] was -0.16; in assay [19], -0.119; with Gal(b1-4)Glc6S, -0.213; in [20] it was -0.355.
